Data on eight compounds can be found in PubChem BioAssay (NCI).

Compounds without any hit were thinned out: in the full panel of roughly 83,000, 20% have a hit.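 96-well plates, one dose, 48 hours. Percent growth reported; active if below 10.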 Values without a mark were called inactive. Calls of active or inactive are those of the source.

Holding throughout (assay): NCI-60 one-dose screen, 48 h (100 = growth as untreated, 0 = no growth, -100 = all killed)
Common to all, as to details: 10 µM unless noted

Assay [1] deals with SK-MEL-2 melanoma.
Assay [2] relates to EKVX NSCLC.
For assay [3], the system named is SN12C renal.
Assay [4] has as its system UO-31 renal.
Assay [5] has as its system TK-10 renal.
Assay [6] relates to ACHN renal.
Assay [7] has as its system CAKI-1 renal.
Assay [8] concerns CCRF-CEM leukemia.
For assay [9], the system named is MOLT-4 leukemia.
The test system of assay [10] is SR leukemia.
Assay [11] has as its system RPMI-8226 leukemia.
For assay [12], the system named is OVCAR-8 ovarian.
For assay [13], the system named is OVCAR-5 ovarian.
Assay [14] deals with OVCAR-4 ovarian.
The test system of assay [15] is SK-OV-3 ovarian.
Assay [16] has as its system IGROV1 ovarian.
The subject of assay [17] is OVCAR-3 ovarian.
Assay [18] relates to HS 578T breast.
Assay [19] has as its system NCI/ADR-RES ovarian.
For assay [20], the system named is A498 renal.

Take `CN1CCN(Cc2ccc(NC(=O)c3cncc(C#Cc4cncn5ccnc45)c3)cc2C(F)(F)F)CC1`: the growth in assay [1] is 24.2%; in [2], 86.6%; in [3] it was 31.3%; in assay [4], 44%; in [5], 94.2%; in [6] it was 37.8%. Moreover, the growth in assay [7] is 89.2%; in [8] it was 36%; in assay [9] it was 82.9%; in [10], 40.8%; in [11] it was 54.9%; in assay [12] it was 68.8%. Further, the growth is 48.4% in assay [13]; 48.5% in assay [14]; 88.9% in [15]; 20.4% in assay [16]; 83.8% in [17]; 69.6% in assay [18]. Moreover, the growth in assay [19] is 93.6%.
As to `Nc1n[nH]c2ccc([C@@H]3Nc4ccc5cn[nH]c5c4[C@H]4C5CCC(C5)[C@@H]34)cc12` (stereo partly drawn), the growth in assay [1] was 55.5%; in assay [2] it was 48.7%; in assay [3], 43.9%; in [4] it was 38.9%; in assay [5] it was 74.3%; in [6], 39.2%. The growth in [7] is 33.2%; in assay [8] it was 15.6%; in assay [9], 20.8%; in [10], 14.3%; in assay [11] it was 40.3%; in [12], 35.5%. In addition, the growth was 40.3% in assay [13]; 35.2% in assay [14]; 37.7% in assay [15]; 22.1% in [16]; -5.18% (active) in [17]; 21.2% in [18]. Further, the growth in assay [19] is 20.7%.
With `CC1=C[C@H]2c3c(c(O)c(O)c4oc5cc(O)ccc5c(=O)c34)[C@H](c3cc(O)c(O)c4oc5cc(O)ccc5c(=O)c34)[C@H]2C(C)(C)C1`, the growth in assay [1] was 44.8%; in assay [2], 51.1%; in [3], 28.7%; in [4], 46.5%; in assay [5] it was 56%; in assay [6] it was 37.9%. The growth in assay [7] is 40.3%; in assay [8], 27.1%; in assay [9] it was 25.3%; in assay [10], 24.6%; in assay [11], 29.5%; in assay [12], 25.4%. Also, the growth in assay [13] is 59.1%; in [14], 56%; in assay [15], 59.7%; in assay [16], 21.4%; in assay [17], 46.4%; in [18] it was 22.4%. For the same compound, the growth in [19] is 101%.
In the case of `c1ccc(-c2c(-c3ccccc3)[n+](Cc3ccc4ccccc4c3)c(-c3ccc(-c4nc5ccccc5s4)cc3)n2Cc2ccc3ccccc3c2)cc1`, the growth in assay [1] was -88.7% (active); in assay [2] it was -93.4% (active); in assay [3], -86.7% (active); in [4] it was -94.1% (active); in assay [5] it was -80.9% (active); in assay [6], -96.8% (active). Further, the growth in assay [7] is -89.5% (active); in [20], -97.4% (active); in [8], -14.8% (active); in assay [11] it was -40.5% (active); in assay [12], -85.4% (active); in assay [13], -93% (active). The growth in assay [14] is -62.9% (active); in [17], -89.4% (active); in [18], -45.3% (active); in [19] it was -52.1% (active).
As to `O=C1/C(=C/c2ccc(Cl)cc2)SC(=S)N1CCc1ccc(O)cc1`, the growth in [1] was 99.7%; in assay [2], 93.8%; in [3] it was 80.2%; in assay [4], 54.6%; in [5] it was 80.5%; in assay [6], 99.1%. The growth was 81.3% in [7]; 87.6% in assay [20]; 23.1% in [8]; 102% in [10]; 90.6% in assay [11]; 97.6% in assay [12]. Further, the growth in assay [14] was 58.4%; in assay [15], 90.9%; in [16] it was 14.6%; in assay [17], 98.2%; in assay [18] it was 86.1%; in [19], 98.5%.
`O=[N+]([O-])c1ccccc1/C=N\NC(=S)N/N=C/c1ccccc1[N+](=O)[O-]`: the growth in assay [1] is 56.6%; in assay [2], 70.5%; in assay [3], 86.3%; in assay [4], 27.4%; in assay [5] it was 46.8%; in assay [6] it was 78.8%. Also, the growth in assay [7] was 42.2%; in assay [8], 82.7%; in [9], 37.8%; in assay [10] it was 19%; in [11], 87.3%; in assay [12] it was 102%. In addition, the growth in assay [13] is 86.4%; in [14], 98.9%; in assay [15] it was 69.1%; in assay [16], 15%; in assay [17], -27% (active); in assay [18], 62.9%. The growth in assay [19] is 14.4%.
On to `COC(=O)[C@@H]1CCCN1C(=O)[C@@H]1CCCN1C(=O)[C@H](Cc1ccccc1)NC(=S)Nc1cc(C(F)(F)F)cc(C(F)(F)F)c1`, for which the growth is -21.9% (active) in [1]; 75.7% in [2]; 95% in [3]; 75.5% in [4]; 85.1% in [5]; 72.2% in assay [6]. Besides, the growth was 72.3% in assay [7]; 53.4% in assay [8]; 50.1% in assay [9]; 80.9% in assay [10]; 43.9% in [11]; 41.6% in assay [12]. For the same compound, the growth is 88.4% in assay [13]; 77.9% in [14]; 98.1% in assay [15]; 108% in assay [16]; 24.6% in assay [17]; 83.7% in [18]. In addition, in [19], the growth was 67.4%.
For `C=CC(COC(c1ccccc1)(c1ccccc1)c1ccccc1)N(CC)CC` (stereo not drawn), the growth was 85.8% in assay [1]; 76.1% in [2]; 58.3% in assay [3]; 59.4% in assay [4]; 79.8% in assay [5]; 81.7% in [6]. Besides, the growth in assay [7] is 67.1%; in assay [20], 73.8%; in assay [8], 59.3%; in assay [10], 44.7%; in assay [11], 10.6%; in assay [12], 77%. The growth in [13] is 66.1%; in [14], 67.9%; in [15] it was 75.5%; in assay [16], 62%; in [17], 71.9%; in assay [18] it was 85.7%. The growth in [19] is 62.4%.
